In publication PMC7862700, “An all-to-all approach to the identification of sequence-specific readers for epigenetic DNA modifications on cytosine”:

How the values were obtained:
Assay in all cases: DAPPL (digital affinity profiling via proximity ligation, sequencing); 10 mM Tris-HCl pH 7.5, 50 mM NaCl, 1 mM DTT, 4% glycerol, room temperature, 30 min; GST-TFs on glutathione beads, 16-mer random dsDNA library, 0.1% formaldehyde crosslink after washing; high values mean tight binding
Conditions in all cases: protein: recombinant; tags: N-terminal GST; dsDNA, one strand shown
FLI1 = biological target: T1, FLI1 (Homo sapiens, UniProt Q01543 1-452)
T1 sequence: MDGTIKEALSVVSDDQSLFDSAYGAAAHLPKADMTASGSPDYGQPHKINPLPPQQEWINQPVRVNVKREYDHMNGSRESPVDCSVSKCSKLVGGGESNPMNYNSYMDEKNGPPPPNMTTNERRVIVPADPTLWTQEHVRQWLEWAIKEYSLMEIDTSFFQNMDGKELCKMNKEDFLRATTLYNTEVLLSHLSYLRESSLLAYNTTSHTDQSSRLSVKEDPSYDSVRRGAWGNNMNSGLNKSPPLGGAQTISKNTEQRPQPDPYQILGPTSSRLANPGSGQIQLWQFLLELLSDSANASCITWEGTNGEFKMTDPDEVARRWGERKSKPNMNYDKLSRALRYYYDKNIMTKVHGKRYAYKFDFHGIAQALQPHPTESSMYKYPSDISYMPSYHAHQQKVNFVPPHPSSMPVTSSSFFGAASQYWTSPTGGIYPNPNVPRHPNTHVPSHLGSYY
Method in brief: (§1)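 Human transcription factors carrying a GST fusion were produced in yeast, bound to glutathione beads, tagged with DNA barcodes and pooled together with a tag-only sample. Each pool was held with 200 nmole of a random double-stranded 16-mer DNA library in Tris/NaCl/DTT/glycerol buffer for 30 min at room temperature, then washed, crosslinked in 0.1% formaldehyde, proximity-ligated with BsaI/T4 ligase (1 h, 37 °C), PCR-amplified and sequenced on an Illumina NextSeq500. Binding signal is the read frequency of each hexamer for a given factor divided by its frequency in the tag-only sample.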

ELK1 = biological target: T2, ELK1 (Homo sapiens, UniProt P19419 1-428)
T2 sequence: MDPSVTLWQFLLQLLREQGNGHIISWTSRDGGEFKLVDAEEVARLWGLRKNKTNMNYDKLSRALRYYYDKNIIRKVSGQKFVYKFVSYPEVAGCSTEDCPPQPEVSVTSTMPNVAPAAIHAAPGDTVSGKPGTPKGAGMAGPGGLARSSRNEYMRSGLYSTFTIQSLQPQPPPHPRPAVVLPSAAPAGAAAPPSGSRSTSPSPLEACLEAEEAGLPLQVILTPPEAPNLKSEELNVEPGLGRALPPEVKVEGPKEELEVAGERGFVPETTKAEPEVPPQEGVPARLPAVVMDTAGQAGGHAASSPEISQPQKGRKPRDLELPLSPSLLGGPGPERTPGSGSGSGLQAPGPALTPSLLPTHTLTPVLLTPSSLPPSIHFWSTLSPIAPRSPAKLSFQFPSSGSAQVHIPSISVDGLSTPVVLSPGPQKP
Method in brief: as §1

GABPA = biological target: T3, GABPA (Homo sapiens, UniProt Q06546 1-454)
T3 sequence: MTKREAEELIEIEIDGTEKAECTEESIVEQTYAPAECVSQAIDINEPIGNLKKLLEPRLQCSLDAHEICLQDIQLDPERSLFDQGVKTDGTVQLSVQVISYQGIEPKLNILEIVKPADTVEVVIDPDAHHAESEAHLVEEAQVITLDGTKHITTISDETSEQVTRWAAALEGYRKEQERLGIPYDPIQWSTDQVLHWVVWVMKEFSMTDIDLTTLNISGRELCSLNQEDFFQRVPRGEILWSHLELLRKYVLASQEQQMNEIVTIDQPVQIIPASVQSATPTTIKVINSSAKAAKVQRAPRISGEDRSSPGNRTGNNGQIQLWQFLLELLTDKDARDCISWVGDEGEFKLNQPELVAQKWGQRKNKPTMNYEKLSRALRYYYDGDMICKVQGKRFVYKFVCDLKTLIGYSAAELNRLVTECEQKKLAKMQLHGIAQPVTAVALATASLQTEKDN
Method in brief: as §1

ERG = biological target: T4, ERG (Homo sapiens, UniProt P11308 1-479)
T4 sequence: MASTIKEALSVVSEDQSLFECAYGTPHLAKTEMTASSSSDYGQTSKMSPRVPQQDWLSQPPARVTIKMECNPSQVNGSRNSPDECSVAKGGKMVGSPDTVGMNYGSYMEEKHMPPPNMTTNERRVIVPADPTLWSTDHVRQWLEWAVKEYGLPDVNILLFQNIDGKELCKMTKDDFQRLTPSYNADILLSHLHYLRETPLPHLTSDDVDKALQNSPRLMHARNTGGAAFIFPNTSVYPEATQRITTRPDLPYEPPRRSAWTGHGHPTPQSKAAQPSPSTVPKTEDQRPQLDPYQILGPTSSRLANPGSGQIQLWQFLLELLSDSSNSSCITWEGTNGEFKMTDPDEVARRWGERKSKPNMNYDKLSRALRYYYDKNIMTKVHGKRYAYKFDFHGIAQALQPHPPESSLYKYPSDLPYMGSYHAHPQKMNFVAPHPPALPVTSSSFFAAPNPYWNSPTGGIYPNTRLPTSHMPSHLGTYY
Method in brief: as §1

ELF1 = ELF1 (Homo sapiens, UniProt P32519 1-619)
ELF1, sequence (P32519 whole entry): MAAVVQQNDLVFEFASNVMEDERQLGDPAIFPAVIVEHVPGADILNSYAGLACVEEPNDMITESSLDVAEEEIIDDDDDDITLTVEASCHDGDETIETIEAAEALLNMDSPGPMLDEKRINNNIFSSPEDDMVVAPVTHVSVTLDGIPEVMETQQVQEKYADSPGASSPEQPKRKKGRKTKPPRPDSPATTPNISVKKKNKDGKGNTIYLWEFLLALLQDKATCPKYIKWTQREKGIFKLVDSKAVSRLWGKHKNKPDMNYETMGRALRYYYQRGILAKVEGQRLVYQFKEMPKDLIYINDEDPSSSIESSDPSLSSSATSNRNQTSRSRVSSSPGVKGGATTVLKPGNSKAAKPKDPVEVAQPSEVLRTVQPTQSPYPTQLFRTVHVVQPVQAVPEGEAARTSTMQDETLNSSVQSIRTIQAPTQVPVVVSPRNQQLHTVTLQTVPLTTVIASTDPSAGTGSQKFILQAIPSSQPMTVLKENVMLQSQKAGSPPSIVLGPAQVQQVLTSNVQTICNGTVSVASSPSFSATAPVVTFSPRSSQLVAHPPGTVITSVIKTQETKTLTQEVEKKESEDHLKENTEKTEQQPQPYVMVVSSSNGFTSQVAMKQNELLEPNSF
Method in brief: as §1

EHF = biological target: T5, EHF (Homo sapiens, UniProt Q9NZC4 1-300)
T5 sequence: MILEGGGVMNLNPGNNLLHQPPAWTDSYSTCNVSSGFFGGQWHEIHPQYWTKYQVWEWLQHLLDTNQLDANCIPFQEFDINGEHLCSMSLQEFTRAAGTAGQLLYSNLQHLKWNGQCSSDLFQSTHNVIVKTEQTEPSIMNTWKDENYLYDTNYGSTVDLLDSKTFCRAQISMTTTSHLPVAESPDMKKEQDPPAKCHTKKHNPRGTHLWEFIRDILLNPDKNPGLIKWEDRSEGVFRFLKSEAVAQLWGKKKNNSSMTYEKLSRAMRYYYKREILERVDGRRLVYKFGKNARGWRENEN
Method in brief: as §1

SPI1 = SPI1 (Homo sapiens, UniProt P17947 1-270)
Method in brief: as §1

SPIB = SPIB (Homo sapiens, UniProt Q01892 1-262)
SPIB, sequence (Q01892 whole entry): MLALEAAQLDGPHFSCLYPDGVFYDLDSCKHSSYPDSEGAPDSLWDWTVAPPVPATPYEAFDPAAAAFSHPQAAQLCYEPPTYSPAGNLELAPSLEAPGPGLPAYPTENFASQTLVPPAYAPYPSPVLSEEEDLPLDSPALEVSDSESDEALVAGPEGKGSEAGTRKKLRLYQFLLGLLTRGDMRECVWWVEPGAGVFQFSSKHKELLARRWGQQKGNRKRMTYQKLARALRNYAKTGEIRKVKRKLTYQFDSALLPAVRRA
Method in brief: as §1

ELK3 = biological target: T6, ELK3 (Homo sapiens, UniProt P41970 1-407)
T6 sequence: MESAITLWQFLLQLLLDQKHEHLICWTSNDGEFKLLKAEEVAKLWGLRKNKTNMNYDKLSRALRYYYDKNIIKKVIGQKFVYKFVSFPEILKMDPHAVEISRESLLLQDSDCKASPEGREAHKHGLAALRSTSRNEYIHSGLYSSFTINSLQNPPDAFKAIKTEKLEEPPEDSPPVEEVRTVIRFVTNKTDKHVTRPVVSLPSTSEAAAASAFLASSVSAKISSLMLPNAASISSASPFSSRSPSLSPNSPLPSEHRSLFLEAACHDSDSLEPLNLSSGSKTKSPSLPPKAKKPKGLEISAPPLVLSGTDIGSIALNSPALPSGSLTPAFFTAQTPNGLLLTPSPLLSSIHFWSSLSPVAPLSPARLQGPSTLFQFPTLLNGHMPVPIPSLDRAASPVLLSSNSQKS
Method in brief: as §1

FEV = biological target: T7, FEV (Homo sapiens, UniProt Q99581 1-238)
T7 sequence: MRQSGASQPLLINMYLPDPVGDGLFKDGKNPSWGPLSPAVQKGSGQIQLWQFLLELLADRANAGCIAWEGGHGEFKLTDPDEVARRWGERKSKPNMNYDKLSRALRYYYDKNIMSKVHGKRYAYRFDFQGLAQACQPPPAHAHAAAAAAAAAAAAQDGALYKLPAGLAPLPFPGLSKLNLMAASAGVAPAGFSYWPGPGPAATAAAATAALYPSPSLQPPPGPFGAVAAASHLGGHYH
Method in brief: as §1

ETV5 = ETV5 (Homo sapiens, UniProt P41161 1-510)
ETV5, sequence (P41161 whole entry): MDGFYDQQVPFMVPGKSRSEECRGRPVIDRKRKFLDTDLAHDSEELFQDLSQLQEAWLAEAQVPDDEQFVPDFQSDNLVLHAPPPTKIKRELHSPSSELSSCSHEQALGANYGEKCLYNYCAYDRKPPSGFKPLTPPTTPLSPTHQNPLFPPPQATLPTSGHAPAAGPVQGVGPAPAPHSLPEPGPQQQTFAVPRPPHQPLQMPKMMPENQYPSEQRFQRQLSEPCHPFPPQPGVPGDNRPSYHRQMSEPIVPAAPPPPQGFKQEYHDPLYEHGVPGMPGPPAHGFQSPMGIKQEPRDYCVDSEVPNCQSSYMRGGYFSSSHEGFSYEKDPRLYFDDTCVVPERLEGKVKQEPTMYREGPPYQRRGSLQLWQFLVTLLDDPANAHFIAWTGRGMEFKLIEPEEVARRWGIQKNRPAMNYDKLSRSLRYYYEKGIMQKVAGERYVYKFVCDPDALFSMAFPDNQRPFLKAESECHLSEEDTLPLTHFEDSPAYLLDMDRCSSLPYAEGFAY
Method in brief: as §1

SPIC = biological target: T8, SPIC (Homo sapiens, UniProt Q8N5J4 1-248)
T8 sequence: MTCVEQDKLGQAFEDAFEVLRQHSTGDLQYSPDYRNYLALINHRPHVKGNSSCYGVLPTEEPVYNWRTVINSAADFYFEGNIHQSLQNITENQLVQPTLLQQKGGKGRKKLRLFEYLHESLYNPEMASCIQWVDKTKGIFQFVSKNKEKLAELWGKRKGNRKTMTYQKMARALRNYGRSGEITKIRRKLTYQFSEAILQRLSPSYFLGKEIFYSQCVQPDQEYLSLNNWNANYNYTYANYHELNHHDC
Method in brief: as §1

ELF4 = ELF4 (Homo sapiens, UniProt Q99607 1-663)
ELF4, sequence (Q99607 whole entry): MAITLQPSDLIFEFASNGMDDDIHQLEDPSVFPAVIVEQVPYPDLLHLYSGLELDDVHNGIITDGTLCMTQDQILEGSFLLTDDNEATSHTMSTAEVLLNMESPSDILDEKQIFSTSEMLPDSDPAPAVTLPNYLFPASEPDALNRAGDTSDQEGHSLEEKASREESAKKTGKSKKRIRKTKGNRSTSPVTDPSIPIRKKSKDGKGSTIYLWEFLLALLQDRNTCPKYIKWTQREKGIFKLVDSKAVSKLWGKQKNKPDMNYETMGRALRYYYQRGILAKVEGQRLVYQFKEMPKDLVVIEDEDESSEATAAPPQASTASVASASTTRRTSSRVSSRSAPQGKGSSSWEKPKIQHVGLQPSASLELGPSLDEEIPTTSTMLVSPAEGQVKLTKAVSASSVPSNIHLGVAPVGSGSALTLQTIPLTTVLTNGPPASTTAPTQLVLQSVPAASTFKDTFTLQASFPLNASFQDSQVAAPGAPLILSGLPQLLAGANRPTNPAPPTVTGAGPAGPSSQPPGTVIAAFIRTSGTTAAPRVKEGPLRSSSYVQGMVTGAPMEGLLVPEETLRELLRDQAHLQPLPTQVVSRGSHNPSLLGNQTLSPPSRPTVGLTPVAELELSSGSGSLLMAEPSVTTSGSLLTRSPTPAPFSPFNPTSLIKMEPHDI
Method in brief: as §1

ERF = biological target: T9, ERF (Homo sapiens, UniProt P50548 1-548)
T9 sequence: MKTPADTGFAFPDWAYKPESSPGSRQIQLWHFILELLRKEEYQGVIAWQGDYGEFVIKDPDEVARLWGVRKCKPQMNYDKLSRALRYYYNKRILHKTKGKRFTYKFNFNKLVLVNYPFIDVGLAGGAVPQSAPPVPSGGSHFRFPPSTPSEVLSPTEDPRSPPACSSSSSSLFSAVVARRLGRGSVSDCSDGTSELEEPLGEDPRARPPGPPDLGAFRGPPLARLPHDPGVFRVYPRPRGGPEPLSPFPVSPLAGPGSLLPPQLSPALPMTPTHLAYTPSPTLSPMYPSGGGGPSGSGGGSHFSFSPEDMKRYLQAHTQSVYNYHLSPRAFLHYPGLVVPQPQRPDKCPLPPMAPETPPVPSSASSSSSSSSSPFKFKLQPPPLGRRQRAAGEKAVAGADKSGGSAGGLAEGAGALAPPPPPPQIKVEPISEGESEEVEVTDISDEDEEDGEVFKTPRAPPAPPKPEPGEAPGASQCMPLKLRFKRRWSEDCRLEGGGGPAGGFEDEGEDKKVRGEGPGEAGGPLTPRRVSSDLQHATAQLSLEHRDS
Method in brief: as §1

ETV3L = biological target: T10, ETV3L (Homo sapiens, UniProt Q6ZN32 1-361)
T10 sequence: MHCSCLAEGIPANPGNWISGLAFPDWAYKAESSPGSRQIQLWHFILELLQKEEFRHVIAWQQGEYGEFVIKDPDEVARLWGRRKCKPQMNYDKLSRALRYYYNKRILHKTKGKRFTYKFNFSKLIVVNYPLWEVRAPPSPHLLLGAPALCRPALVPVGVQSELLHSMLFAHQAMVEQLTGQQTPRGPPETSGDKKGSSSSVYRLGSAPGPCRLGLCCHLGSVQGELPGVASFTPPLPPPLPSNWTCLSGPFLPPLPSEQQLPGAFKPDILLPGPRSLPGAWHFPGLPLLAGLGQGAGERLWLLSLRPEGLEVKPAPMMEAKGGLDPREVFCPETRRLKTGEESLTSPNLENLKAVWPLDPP
Method in brief: as §1

ETS2 = biological target: T11, ETS2 (Homo sapiens, UniProt P15036 1-469)
T11 sequence: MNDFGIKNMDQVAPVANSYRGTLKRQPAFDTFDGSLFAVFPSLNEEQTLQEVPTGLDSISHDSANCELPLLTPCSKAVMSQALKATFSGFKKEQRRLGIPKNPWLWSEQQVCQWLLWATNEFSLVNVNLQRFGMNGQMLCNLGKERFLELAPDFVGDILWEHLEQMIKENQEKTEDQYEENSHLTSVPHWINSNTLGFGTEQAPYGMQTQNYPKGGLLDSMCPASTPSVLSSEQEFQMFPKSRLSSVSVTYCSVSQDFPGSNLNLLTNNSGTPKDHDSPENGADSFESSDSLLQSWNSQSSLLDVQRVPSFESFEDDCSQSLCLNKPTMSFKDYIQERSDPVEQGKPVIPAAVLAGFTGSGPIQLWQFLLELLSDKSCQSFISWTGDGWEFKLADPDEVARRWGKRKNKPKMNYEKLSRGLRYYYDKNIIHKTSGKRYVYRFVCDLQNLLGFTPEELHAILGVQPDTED
Method in brief: as §1

SPDEF = biological target: T12, SPDEF (Homo sapiens, UniProt O95238 1-335)
T12 sequence: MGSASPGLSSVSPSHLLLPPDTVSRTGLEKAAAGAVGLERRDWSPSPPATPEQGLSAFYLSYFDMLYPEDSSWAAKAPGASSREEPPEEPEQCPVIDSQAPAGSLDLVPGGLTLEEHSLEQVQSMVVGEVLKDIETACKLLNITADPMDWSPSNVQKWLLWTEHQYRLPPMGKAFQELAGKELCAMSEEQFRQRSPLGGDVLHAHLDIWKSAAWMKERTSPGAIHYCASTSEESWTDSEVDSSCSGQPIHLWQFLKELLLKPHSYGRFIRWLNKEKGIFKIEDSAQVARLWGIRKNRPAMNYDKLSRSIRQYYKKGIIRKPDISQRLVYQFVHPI
Method in brief: as §1

ETV3 = biological target: T13, ETV3 (Homo sapiens, UniProt P41162-2 1-143)
T13 sequence: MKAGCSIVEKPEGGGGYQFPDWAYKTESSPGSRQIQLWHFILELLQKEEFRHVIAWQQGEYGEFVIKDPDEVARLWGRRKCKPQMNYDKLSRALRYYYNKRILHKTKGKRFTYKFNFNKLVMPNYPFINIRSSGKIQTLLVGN
Method in brief: as §1

ETV6 = ETV6 (Homo sapiens, UniProt P41212 1-452)
ETV6, sequence (P41212 whole entry): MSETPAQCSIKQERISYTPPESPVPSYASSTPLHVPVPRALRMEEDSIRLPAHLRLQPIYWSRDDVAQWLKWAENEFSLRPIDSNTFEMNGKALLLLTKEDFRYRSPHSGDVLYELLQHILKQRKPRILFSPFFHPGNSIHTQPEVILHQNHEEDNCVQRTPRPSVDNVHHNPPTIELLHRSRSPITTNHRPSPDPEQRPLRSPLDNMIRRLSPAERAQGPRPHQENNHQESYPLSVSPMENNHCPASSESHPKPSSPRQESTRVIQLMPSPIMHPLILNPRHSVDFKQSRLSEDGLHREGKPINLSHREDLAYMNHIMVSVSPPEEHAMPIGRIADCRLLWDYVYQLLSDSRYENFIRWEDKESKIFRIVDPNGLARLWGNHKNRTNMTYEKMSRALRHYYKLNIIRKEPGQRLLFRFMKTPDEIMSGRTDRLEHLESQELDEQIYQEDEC
Method in brief: as §1

In the case of CATACC, the binding signal (FLI1) was 1.03 fold enrichment (6-mer frequency, TF over GST control), the binding signal (ELK1) was 1.06 fold enrichment (6-mer frequency, TF over GST control) and the binding signal (GABPA) was 1.11 fold enrichment (6-mer frequency, TF over GST control). The binding signal (ERG) was 1.03 fold enrichment (6-mer frequency, TF over GST control), the binding signal (ELF1) was 1.09 fold enrichment (6-mer frequency, TF over GST control) and the binding signal (EHF) was 1.1 fold enrichment (6-mer frequency, TF over GST control). The binding signal (SPI1) was 1.03 fold enrichment (6-mer frequency, TF over GST control), the binding signal (SPIB) was 1.04 fold enrichment (6-mer frequency, TF over GST control) and the binding signal (ELK3) was 1.09 fold enrichment (6-mer frequency, TF over GST control). For the same sequence, the binding signal (FEV) was 1.07 fold enrichment (6-mer frequency, TF over GST control), the binding signal (ETV5) was 1.04 fold enrichment (6-mer frequency, TF over GST control) and the binding signal (SPIC) was 1.03 fold enrichment (6-mer frequency, TF over GST control). The binding signal (ELF4) was 1.1 fold enrichment (6-mer frequency, TF over GST control), the binding signal (ERF) was 1.03 fold enrichment (6-mer frequency, TF over GST control) and the binding signal (ETV3L) was 1.17 fold enrichment (6-mer frequency, TF over GST control). The binding signal (ETS2) was 1.1 fold enrichment (6-mer frequency, TF over GST control), the binding signal (SPDEF) was 1.14 fold enrichment (6-mer frequency, TF over GST control) and the binding signal (ETV3) was 1.06 fold enrichment (6-mer frequency, TF over GST control). The binding signal (ETV6) was 1.01 fold enrichment (6-mer frequency, TF over GST control).
